# Data from PubChem BioAssay (EPA / NIEHS).
# Calls of active or inactive are those of the source. Rule for the calls: active = hit-call score of the fitted dose curve at least 0.9, where 1 is the maximum; inactive = score below 0.9.
# How the values were obtained:
# Conditions in all cases: mRNA level, 48 h; actives raise or lower the signal
# [1] = read-out: Tumor necrosis factor receptor superfamily member 6 (Homo sapiens) (UniProt P25445); experiment: LTEA_HepaRG_FAS: Life Technologies and Expression Analysis (LTEA) Assay for Fas cell surface death receptor (FAS) using HepaRG (AID 2283447)
# Procedure, shortened: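 FAS transcript level was measured by TaqMan qRT-PCR against three housekeeping genes after 48 h chemical exposure. Cells were HepaRG, 0.5% DMSO vehicle, with a top concentration of 100 uM and half-log dilutions over eight points, in duplicate.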
# [2] = read-out: Fatty acid synthase (Homo sapiens) (UniProt P49327); experiment: LTEA_HepaRG_FASN: Life Technologies and Expression Analysis (LTEA) Assay for Fatty Acid Synthase (FASN) using HepaRG (AID 2283448);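 for AC50: differentiated human HepaRG liver cells in serum-free induction medium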
# Procedure, shortened: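 FASN expression changes, up or down relative to 0.5% DMSO, were measured by qRT-PCR in human HepaRG cells after 48 h treatment with chemicals at eight concentrations (half-log steps from 100 uM).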
# [3] = read-out: Cyclin D2 (CCND2), CCND2 (gene 894); experiment: LTEA_HepaRG_CCND2: Life Technologies and Expression Analysis (LTEA) Assay for Cyclin D2 (CCND2) using HepaRG (AID 2283449)
# Procedure, shortened: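 Read-out is CCND2 mRNA level measured by qRT-PCR in human HepaRG liver cells and normalised to three housekeeping genes. Chemicals were applied for 48 h at up to 100 uM, with gain or loss fitted relative to 0.5% DMSO.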
# [4] = read-out: Cyclin D1 (CCND1), CCND1 (gene 595); experiment: LTEA_HepaRG_CCND1: Life Technologies and Expression Analysis (LTEA) Assay for Cyclin D1 (CCND1) using HepaRG (AID 2283451);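 for AC50: differentiated human HepaRG liver cells in serum-free induction medium; TaqMan qRT-PCR transcript level normalised to ACTB GAPDH and POLR2A housekeeping genes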
# Procedure, shortened: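 Expression change is measured by qRT-PCR in HepaRG cells after 48 h treatment across eight concentrations topping at 100 uM, with duplicate wells and DMSO (0.5%) serving as baseline for bidirectional fitting.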
# [5] = read-out: catalase (CAT), CAT (gene 847); experiment: LTEA_HepaRG_CAT: Life Technologies and Expression Analysis (LTEA) Assay for catalase (CAT) using HepaRG (AID 2283452)
# Procedure, shortened: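 Expression of CAT was quantified by TaqMan qRT-PCR with ACTB/GAPDH/POLR2A normalization after 48 h chemical exposure of HepaRG. Eight-point half-log series, top 100 uM, in 0.5% DMSO; gain or loss fitted against vehicle.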
# [6] = read-out: flavin-containing dimethylaniline monooxygenases 3 (FMO3), FMO3 (gene 2328); experiment: LTEA_HepaRG_FMO3: Life Technologies and Expression Analysis (LTEA) Assay for flavin-containing dimethylaniline monooxygenases 3 (FMO3) using HepaRG (AID 2283453);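 for AC50: differentiated human HepaRG liver cells in serum-free induction medium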
# Procedure, shortened: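 Differentiated HepaRG cells in serum-free induction medium, exposed 48 h in duplicate to 8 half-log concentrations up to 100 uM in 0.5% DMSO. FMO3 mRNA by qRT-PCR, normalized to ACTB, GAPDH, POLR2A; bidirectional fit vs DMSO.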
# [7] = read-out: Cytochrome P450 (CYP1A1), CYP1A1 (gene 1543); experiment: LTEA_HepaRG_CYP1A1: Life Technologies and Expression Analysis (LTEA) Assay for Cytochrome P450 (CYP1A1) using HepaRG (AID 2283454)
# Procedure, shortened: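 Using HepaRG cultures with 0.5% DMSO as vehicle, eight-concentration exposures (max 100 uM) lasted 48 h. Transcript levels were measured by TaqMan qRT-PCR and normalized to ACTB, GAPDH and POLR2A.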
# [8] = read-out: CFLAR gene, CFLAR (gene 8837); experiment: LTEA_HepaRG_CFLAR: Life Technologies and Expression Analysis (LTEA) Assay for CFLAR gene using HepaRG (AID 2283455)
# Procedure, shortened: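 HepaRG, 48 h exposure, 8-pt conc-response (100 uM top, half-log), 0.5% DMSO vehicle, duplicates. CFLAR expression by qRT-PCR; ACTB/GAPDH/POLR2A normalization; gain or loss fit vs DMSO baseline.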
# [9] = read-out: Forkhead box O1 (FOXO1), FOXO1 (gene 2308); experiment: LTEA_HepaRG_FOXO1: Life Technologies and Expression Analysis (LTEA) Assay for Forkhead box O1 (FOXO1) using HepaRG (AID 2283456)
# Procedure, shortened: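 Readout is FOXO1 transcript level by multiplexed qRT-PCR against three housekeeping genes, curve-fitted in both directions relative to 0.5% DMSO vehicle. Human HepaRG cultures received chemicals for 48 h, up to 100 uM in half-log steps.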
# [10] = read-out: growth arrest and DNA damage 45 (GADD45A), GADD45A (gene 1647); experiment: LTEA_HepaRG_GADD45A: Life Technologies and Expression Analysis (LTEA) Assay for growth arrest and DNA damage 45 (GADD45A) using HepaRG (AID 2283458)
# Procedure, shortened: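 Cells plated and cultured 48 h, switched to serum-free induction medium, then dosed for 48 h (100 uM top, half-log dilutions, 0.5% DMSO). RNA was isolated and transcript measured by Fluidigm qRT-PCR.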
# [11] = read-out: Forkhead box O3 (FOXO3), FOXO3 (gene 2309); experiment: LTEA_HepaRG_FOXO3: Life Technologies and Expression Analysis (LTEA) Assay for Forkhead box O3 (FOXO3) using HepaRG (AID 2283459)
# Procedure, shortened: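 HepaRG, 48 h post-dose; 8 conc., half-log from 100 uM, 0.5% DMSO, duplicates; serum-free induction medium. Readout: FOXO3 mRNA, TaqMan qRT-PCR, housekeeping-normalized. Bidirectional curve fit vs DMSO baseline.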
# [12] = read-out: ABC Transporter (ABCB1), ABCB1 (gene 5243); experiment: LTEA_HepaRG_ABCB1: Life Technologies and Expression Analysis (LTEA) Assay for ABC Transporter (ABCB1) using HepaRG (AID 2283460)
# Procedure, shortened: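 Expression of ABCB1 was quantified by qRT-PCR against three housekeeping genes after human HepaRG cultures received test chemicals for 48 hours. Concentrations spanned eight half-log steps topping at 100 uM in 0.5% DMSO; gain or loss of signal was fitted relative to vehicle.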
# [13] = read-out: growth arrest and DNA damage 45 (GADD45B), GADD45B (gene 4616); experiment: LTEA_HepaRG_GADD45B: Life Technologies and Expression Analysis (LTEA) Assay for growth arrest and DNA damage 45 (GADD45B) using HepaRG (AID 2283461)
# Procedure, shortened: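 Human HepaRG monolayers receive chemicals for 48 h at eight half-log concentrations, highest 100 uM, in 0.5% DMSO. Expression is measured by TaqMan qRT-PCR and normalized to ACTB, GAPDH and POLR2A.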
# [14] = read-out: ABC Transporter (ABCC3), ABCC3 (gene 8714); experiment: LTEA_HepaRG_ABCC3: Life Technologies and Expression Analysis (LTEA) Assay for ABC Transporter (ABCC3) using HepaRG (AID 2283462)
# Procedure, shortened: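 Transcriptional change of ABCC3 in HepaRG after 48 h treatment, determined by qRT-PCR normalized to endogenous controls. Concentrations spanned eight half-log steps to 100 uM in 0.5% DMSO.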
# [15] = read-out: ABC Transporter (ABCB11), ABCB11 (gene 8647); experiment: LTEA_HepaRG_ABCB11: Life Technologies and Expression Analysis (LTEA) Assay for ABC Transporter (ABCB11) using HepaRG (AID 2283463)
# Procedure, shortened: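 ABCB11 transcript levels are read by Fluidigm TaqMan qRT-PCR after 48 h chemical treatment of human HepaRG cells. Concentrations span 100 uM downward in half-log steps with 0.5% DMSO; gain or loss is fitted against DMSO controls.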
# [16] = read-out: ABC Transporter (ABCC2), ABCC2 (gene 1244); experiment: LTEA_HepaRG_ABCC2: Life Technologies and Expression Analysis (LTEA) Assay for ABC Transporter (ABCC2) using HepaRG (AID 2283464)
# Procedure, shortened: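 After plating and 48 h culture, HepaRG medium is replaced with serum-free induction medium and chemicals are added (8 concentrations, max 100 uM, 0.5% DMSO) for 48 h. Total RNA then undergoes qRT-PCR for ABCC2 with housekeeping normalization.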
# [17] = read-out: Broad substrate specificity ATP-binding cassette transporter ABCG2 (Homo sapiens) (UniProt Q9UNQ0); experiment: LTEA_HepaRG_ABCG2: Life Technologies and Expression Analysis (LTEA) Assay for ABC Transporter (ABCG2) using HepaRG (AID 2283465)
# Procedure, shortened: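 Read-out is ABCG2 mRNA induction or loss quantified by qRT-PCR after 48 h chemical treatment of human HepaRG cells, normalized to three housekeeping genes. Concentrations reached 100 uM top in half-log steps; fitting was bidirectional against 0.5% DMSO.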
# [18] = read-out: Cyclin Dependent Kinase Inhibitor 1A (CDKN1A), CDKN1A (gene 1026); experiment: LTEA_HepaRG_CDKN1A: Life Technologies and Expression Analysis (LTEA) Assay for Cyclin Dependent Kinase Inhibitor 1A (CDKN1A) using HepaRG (AID 2283450)
# Procedure, shortened: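 Gain or loss of CDKN1A transcript is scored by bidirectional fitting against 0.5% DMSO vehicle. Human HepaRG cultures receive chemicals for 48 h across an 8-point series peaking at 100 uM; expression comes from qRT-PCR.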
# Sequence of Fatty acid synthase (Homo sapiens) (P49327 whole entry, looked up): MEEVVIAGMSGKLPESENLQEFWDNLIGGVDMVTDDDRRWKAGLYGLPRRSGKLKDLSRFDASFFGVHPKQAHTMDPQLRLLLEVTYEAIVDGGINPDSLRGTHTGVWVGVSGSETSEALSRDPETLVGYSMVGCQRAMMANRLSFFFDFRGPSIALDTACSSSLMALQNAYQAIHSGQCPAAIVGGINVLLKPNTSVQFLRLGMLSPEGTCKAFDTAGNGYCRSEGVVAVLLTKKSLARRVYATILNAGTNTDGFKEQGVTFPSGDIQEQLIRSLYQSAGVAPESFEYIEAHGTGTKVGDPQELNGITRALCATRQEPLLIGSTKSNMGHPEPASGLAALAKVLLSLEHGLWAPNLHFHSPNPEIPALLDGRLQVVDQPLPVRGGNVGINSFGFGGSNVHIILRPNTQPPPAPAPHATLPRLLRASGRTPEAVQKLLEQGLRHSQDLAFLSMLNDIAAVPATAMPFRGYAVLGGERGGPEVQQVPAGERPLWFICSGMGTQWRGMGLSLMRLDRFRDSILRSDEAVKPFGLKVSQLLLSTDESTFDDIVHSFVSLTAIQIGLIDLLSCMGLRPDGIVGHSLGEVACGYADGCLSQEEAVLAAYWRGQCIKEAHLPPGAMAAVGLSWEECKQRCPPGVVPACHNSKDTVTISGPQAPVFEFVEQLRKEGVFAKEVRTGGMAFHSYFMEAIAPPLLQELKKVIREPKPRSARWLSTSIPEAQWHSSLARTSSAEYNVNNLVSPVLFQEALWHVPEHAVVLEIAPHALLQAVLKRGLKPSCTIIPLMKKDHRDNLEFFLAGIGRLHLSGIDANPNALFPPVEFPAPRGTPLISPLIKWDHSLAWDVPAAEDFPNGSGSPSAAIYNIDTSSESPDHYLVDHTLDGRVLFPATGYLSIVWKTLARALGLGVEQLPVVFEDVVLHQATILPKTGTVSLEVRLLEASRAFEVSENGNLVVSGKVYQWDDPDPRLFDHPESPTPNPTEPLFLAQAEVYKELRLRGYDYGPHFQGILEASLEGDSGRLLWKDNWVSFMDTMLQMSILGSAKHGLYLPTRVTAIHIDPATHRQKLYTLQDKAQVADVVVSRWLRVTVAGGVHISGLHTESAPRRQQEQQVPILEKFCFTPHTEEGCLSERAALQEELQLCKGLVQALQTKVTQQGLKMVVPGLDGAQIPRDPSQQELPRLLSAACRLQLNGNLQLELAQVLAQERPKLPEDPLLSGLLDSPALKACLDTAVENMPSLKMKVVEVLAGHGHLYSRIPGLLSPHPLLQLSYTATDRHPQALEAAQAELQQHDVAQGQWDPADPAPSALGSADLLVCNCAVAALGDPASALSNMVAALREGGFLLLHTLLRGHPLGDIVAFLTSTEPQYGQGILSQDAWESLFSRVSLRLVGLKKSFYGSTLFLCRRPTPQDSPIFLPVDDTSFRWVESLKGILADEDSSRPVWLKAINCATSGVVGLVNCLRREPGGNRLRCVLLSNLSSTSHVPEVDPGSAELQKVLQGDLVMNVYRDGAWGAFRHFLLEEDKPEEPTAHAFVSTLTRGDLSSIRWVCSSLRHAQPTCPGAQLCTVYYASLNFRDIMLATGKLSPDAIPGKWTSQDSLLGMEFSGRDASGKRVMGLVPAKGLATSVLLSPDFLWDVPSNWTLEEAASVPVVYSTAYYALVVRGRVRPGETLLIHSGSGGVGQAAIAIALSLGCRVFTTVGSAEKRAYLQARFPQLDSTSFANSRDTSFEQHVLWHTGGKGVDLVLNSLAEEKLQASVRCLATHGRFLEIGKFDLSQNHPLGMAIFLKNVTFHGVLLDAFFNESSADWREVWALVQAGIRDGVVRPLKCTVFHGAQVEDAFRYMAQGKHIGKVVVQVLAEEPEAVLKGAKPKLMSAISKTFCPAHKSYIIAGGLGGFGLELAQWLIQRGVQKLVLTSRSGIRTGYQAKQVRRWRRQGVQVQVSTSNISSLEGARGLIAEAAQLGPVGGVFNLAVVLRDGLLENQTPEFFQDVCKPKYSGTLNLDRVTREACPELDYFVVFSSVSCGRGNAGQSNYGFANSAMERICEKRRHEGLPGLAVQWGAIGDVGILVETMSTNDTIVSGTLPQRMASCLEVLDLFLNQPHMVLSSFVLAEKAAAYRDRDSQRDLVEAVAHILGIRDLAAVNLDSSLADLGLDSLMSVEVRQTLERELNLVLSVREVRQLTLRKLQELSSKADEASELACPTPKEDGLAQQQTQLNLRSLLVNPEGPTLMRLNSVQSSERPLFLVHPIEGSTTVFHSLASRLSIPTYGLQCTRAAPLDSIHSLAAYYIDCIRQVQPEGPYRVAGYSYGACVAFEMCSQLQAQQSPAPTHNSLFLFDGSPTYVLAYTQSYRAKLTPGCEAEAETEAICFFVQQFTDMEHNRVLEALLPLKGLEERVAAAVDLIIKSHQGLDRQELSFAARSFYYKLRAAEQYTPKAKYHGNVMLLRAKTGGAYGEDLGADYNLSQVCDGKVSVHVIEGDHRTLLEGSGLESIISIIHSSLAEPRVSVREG
# Sequence of Broad substrate specificity ATP-binding cassette transporter ABCG2 (Homo sapiens) (Q9UNQ0 whole entry, looked up): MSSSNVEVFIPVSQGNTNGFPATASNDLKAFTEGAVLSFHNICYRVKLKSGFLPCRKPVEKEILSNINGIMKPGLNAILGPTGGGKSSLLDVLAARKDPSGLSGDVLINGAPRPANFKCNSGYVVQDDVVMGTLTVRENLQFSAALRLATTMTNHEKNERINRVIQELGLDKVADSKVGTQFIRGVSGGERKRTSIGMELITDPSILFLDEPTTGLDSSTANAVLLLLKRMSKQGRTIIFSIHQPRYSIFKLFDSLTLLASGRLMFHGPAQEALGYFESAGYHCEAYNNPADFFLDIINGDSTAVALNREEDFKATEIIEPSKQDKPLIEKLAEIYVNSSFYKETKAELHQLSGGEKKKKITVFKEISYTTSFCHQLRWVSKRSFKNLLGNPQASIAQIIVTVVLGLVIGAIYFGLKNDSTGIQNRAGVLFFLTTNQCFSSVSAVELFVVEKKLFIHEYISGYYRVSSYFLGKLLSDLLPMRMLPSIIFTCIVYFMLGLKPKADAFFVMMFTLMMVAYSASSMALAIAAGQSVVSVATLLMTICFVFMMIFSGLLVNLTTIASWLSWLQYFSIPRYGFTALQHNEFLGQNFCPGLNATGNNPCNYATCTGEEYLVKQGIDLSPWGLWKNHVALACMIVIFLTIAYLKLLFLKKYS
structure (smiles),measurement,setting,value
CN(C)c1ccc(C(=O)c2ccc(N(C)C)cc2)cc1,outcome,[1],inactive
same,outcome,[2],inactive
same,outcome,[3],inactive
same,outcome,[4],inactive
same,outcome,[5],inactive
same,AC50,[6],50 µM (active)
same,AC50,[7],14.6 µM (active)
same,outcome,[8],inactive
same,outcome,[9],inactive
same,outcome,[10],inactive
same,outcome,[11],inactive
same,outcome,[12],inactive
same,outcome,[13],inactive
same,outcome,[14],inactive
same,outcome,[15],inactive
same,outcome,[16],inactive
same,outcome,[17],inactive
[O-][Cl+]O,outcome,[2],inactive
same,outcome,[4],inactive
same,outcome,[5],inactive
same,outcome,[6],inactive
same,outcome,[7],inactive
same,outcome,[8],inactive
same,outcome,[9],inactive
same,outcome,[10],inactive
same,outcome,[11],inactive
same,outcome,[12],inactive
same,outcome,[13],inactive
same,outcome,[14],inactive
same,outcome,[15],inactive
same,outcome,[16],inactive
same,outcome,[17],inactive
CC(C)(OOC(C)(C)c1ccccc1)c1ccccc1,outcome,[1],inactive
same,outcome,[2],inactive
same,outcome,[18],inactive
same,outcome,[4],inactive
same,outcome,[5],inactive
same,outcome,[6],inactive
same,AC50,[7],50 µM (active)
same,outcome,[8],inactive
same,outcome,[9],inactive
same,outcome,[10],inactive
same,outcome,[11],inactive
same,outcome,[12],inactive
same,AC50,[13],50 µM (active)
same,outcome,[14],inactive
same,outcome,[15],inactive
same,AC50,[16],50 µM (active)
same,outcome,[17],inactive
CN(C)[C@@H]1C(=O)C(C(N)=O)=C(O)[C@@]2(O)C(=O)C3=C(O)c4c(O)cccc4[C@@](C)(O)[C@H]3C[C@@H]12,outcome,[1],inactive
same,outcome,[2],inactive
same,outcome,[3],inactive
same,outcome,[4],inactive
same,outcome,[5],inactive
same,outcome,[6],inactive
same,AC50,[7],34.7 µM (active)
same,outcome,[8],inactive
same,outcome,[9],inactive
same,outcome,[10],inactive
same,outcome,[11],inactive
same,outcome,[12],inactive
same,outcome,[13],inactive
same,outcome,[14],inactive
same,outcome,[15],inactive
same,outcome,[16],inactive
same,outcome,[17],inactive
CCNS(=O)(=O)C(F)(F)C(F)(F)C(F)(F)C(F)(F)C(F)(F)C(F)(F)C(F)(F)C(F)(F)F,outcome,[1],inactive
same,AC50,[2],48.2 µM (active)
same,outcome,[18],inactive
same,outcome,[4],inactive
same,outcome,[5],inactive
same,AC50,[6],75.9 µM (active)
same,AC50,[7],69.3 µM (active)
same,outcome,[8],inactive
same,outcome,[9],inactive
same,outcome,[10],inactive
same,outcome,[11],inactive
same,outcome,[12],inactive
same,outcome,[13],inactive
same,outcome,[14],inactive
same,AC50,[15],23.7 µM (active)
same,outcome,[16],inactive
same,outcome,[17],inactive
C=CCc1ccc2c(c1)OCO2,outcome,[1],inactive
same,outcome,[2],inactive
same,outcome,[3],inactive
same,outcome,[4],inactive
same,outcome,[5],inactive
same,outcome,[6],inactive
same,AC50,[7],50 µM (active)
same,outcome,[8],inactive
same,outcome,[9],inactive
same,outcome,[10],inactive
same,outcome,[11],inactive
same,outcome,[12],inactive
same,outcome,[13],inactive
same,outcome,[14],inactive
same,outcome,[15],inactive
same,outcome,[16],inactive
same,outcome,[17],inactive
O=C(O)C1C2CCC(O2)C1C(=O)O (configuration not stated),outcome,[1],inactive
same,AC50,[2],84.3 µM (active)
same,outcome,[3],inactive
same,AC50,[4],32.3 µM (active)
same,outcome,[5],inactive
same,AC50,[6],56.4 µM (active)
same,AC50,[7],82.6 µM (active)
same,outcome,[8],inactive
same,outcome,[9],inactive
same,outcome,[10],inactive
same,AC50,[11],37.4 µM (active)
same,outcome,[12],inactive
same,outcome,[13],inactive
same,outcome,[14],inactive
same,AC50,[15],77.9 µM (active)
same,outcome,[16],inactive
same,AC50,[17],14.2 µM (active)
